Results filed as inconclusive are left out. The source made the active and inactive calls. Calls come from the whole dose curve.

Test [1] in a line: Primary qHTS for Huh7 cytotoxicity: counterscreen for inhibitors of MERS-S pseudotyped particle cell entry (AID 1479147). The note with it: cell viability read-out; series mostly up to 57.1 µM. For orientation: Quantitative high-throughput screening tests each substance at several concentrations.
Test [2] in a line: Primary qHTS for inhibitors of MERS-S pseudo-typed particle cell entry (AID 1479149). Note: nearly all actives have a fitted effect of over 60% in size. The note with it: MERS-S pseudotyped particle entry, luciferase; series mostly up to 57.1 µM.
A short description of test [3]: Primary qHTS for Vero E6 cytotoxicity: counterscreen for inhibitors of SARS-S pseudo-typed particle cell entry (AID 1479150). The note with it: cell viability; series mostly up to 57.1 µM.
Potency is the fitted concentration of half-maximal effect.

In the case of `C(=C\c1ccccc1)/CN1CCN(C(c2ccccc2)c2ccccc2)CC1`, the Potency result in test [1], in test [2] and in test [3] was “inactive” each time.
As for `O=c1[nH]c(=O)c2[nH]c(=O)[nH]c2[nH]1`, the outcome in test [1], in test [2] and in test [3] was “inactive [at 11.4 µM]” in each case.
Consider `CN(C)CCCOC1(Cc2ccccc2)CCCCCC1`, for which the Potency entry in test [1], in test [2] and in test [3] was “inactive” in each case.
Turning to `OCc1ccccc1O`, the Potency entry in test [1], in test [2] and in test [3] was “inactive” in each case.
For `C/C=C(/C(=C/C)c1ccc(O)cc1)c1ccc(O)cc1`, the Potency entry in test [1], in test [2] and in test [3] was “inactive” in each case.
`COc1ccccc1OC(=O)Oc1ccccc1OC`: the Potency entry in test [1], in test [2] and in test [3] was “inactive” in each case.
Regarding `Nc1ccn(C2CO[C@H](CO)O2)c(=O)n1` (some centres undefined), the Potency entry in test [1], in test [2] and in test [3] was “inactive” throughout.
Consider `O=C(OCC(O)CO)c1ccccc1Nc1ccnc2cc(Cl)ccc12` (centres undefined), for which the Potency result in test [1], in test [2] and in test [3] was “inactive” throughout.
Take `CCOc1ccccc1O[C@H](c1ccccc1)[C@H]1CNCCO1`: the Potency entry in test [1], in test [2] and in test [3] was “inactive” each time.
Consider `Cc1ncc(COP(=O)(O)O)c(C=O)c1O`, for which the Potency result in test [1], in test [2] and in test [3] was “inactive” throughout.
Turning to `CN(C)CCN(Cc1ccccc1)c1ccccn1`, the Potency entry in test [1], in test [2] and in test [3] was “inactive” each time.
Consider `CCOc1ccc(Cc2nccc3cc(OCC)c(OCC)cc23)cc1OCC`, for which the Potency in test [1] was 12.6 µM (active); in test [2], 3.55 µM (active); in test [3] it was 17.8 µM (active).
With `CC(=O)[C@@]1(O)CC[C@H]2[C@@H]3C[C@H](C)C4=CC(=O)CC[C@]4(C)[C@H]3CC[C@@]21C`, the Potency result in test [1], in test [2] and in test [3] was “inactive” in each case.
Turning to `O=C1CC2(CCCC2)CC(=O)N1CCCCN1CCN(c2ncccn2)CC1`, the Potency result in test [1], in test [2] and in test [3] was “inactive” each time.
As to `C[N+]1(C)CCC(=C(c2ccccc2)c2ccccc2)CC1`, the Potency result in test [1], in test [2] and in test [3] was “inactive” in each case.
In the case of `CC(=O)OCC(=O)NCCCOc1cccc(CN2CCCCC2)c1`, the Potency result in test [1], in test [2] and in test [3] was “inactive” in each case.
Turning to `CN(C)CC[C@@H](c1ccc(Cl)cc1)c1ccccn1`, the Potency entry in test [1], in test [2] and in test [3] was “inactive” throughout.
Take `C[C@H](O)C(=O)Nc1c(I)c(C(=O)NC(CO)CO)c(I)c(C(=O)NC(CO)CO)c1I`: the Potency result in test [1], in test [2] and in test [3] was “inactive” throughout.
`CCOC(=O)[C@H](CCc1ccccc1)N[C@@H](C)C(=O)N1C(=O)N(C)C[C@H]1C(=O)O`: the Potency entry in test [1], in test [2] and in test [3] was “inactive” each time.
With `CCOCCOC(=O)/C=C/c1ccc(OC)cc1`, the Potency result in test [1], in test [2] and in test [3] was “inactive” each time.
As to `O=C1OC(c2ccc(O)cc2)(c2ccc(O)cc2)c2ccccc21`, the Potency result in test [1], in test [2] and in test [3] was “inactive” in each case.
Regarding `CCN(CC)C(=O)Nc1ccc(OCC(O)CNC(C)(C)C)c(C(C)=O)c1` (centres undefined), the Potency result in test [1], in test [2] and in test [3] was “inactive” in each case.
As for `O=C(OCc1ccccc1)c1ccc(O)cc1`, the Potency entry in test [1], in test [2] and in test [3] was “inactive” each time.
As for `CCc1oc2ccccc2c1C(=O)c1cc(Br)c(O)c(Br)c1`, the Potency result in test [1], in test [2] and in test [3] was “inactive” in each case.
With `COc1ccc2cc3[n+](cc2c1OC)CCc1cc2c(cc1-3)OCO2`, the Potency result in test [1] and in test [3] was “inactive” in each case. In addition, in test [2], the Potency was 12.6 µM (active).
As to `Cn1cc(C(=O)[C@@H]2CCc3nc[nH]c3C2)c2ccccc21`, the Potency result in test [1], in test [2] and in test [3] was “inactive” each time.
Regarding `O=c1oc2c(O)c(O)cc3c(=O)oc4c(O)c(O)cc1c4c23`, the Potency result in test [1], in test [2] and in test [3] was “inactive” in each case.
With `CCOC(CN1CCN(CC(C)C(=O)c2ccccc2)CC1)c1ccccc1` (centres undefined), the Potency entry in test [1], in test [2] and in test [3] was “inactive” in each case.
As to `CCOC(=O)OCC/C(SC(=O)OCC)=C(\C)N(C=O)Cc1cnc(C)nc1N`, the Potency entry in test [1], in test [2] and in test [3] was “inactive” each time.
For `CCOc1ccc(C(=O)OCCN(CC)CC)cc1`, the Potency result in test [1], in test [2] and in test [3] was “inactive” in each case.
Regarding `CC(=O)Nc1ccc(S(=O)(=O)Nc2ccc([N+](=O)[O-])cc2)cc1`, the Potency entry in test [1], in test [2] and in test [3] was “inactive” in each case.
`CCN(CC)CCOC(=O)C(Cc1cccc2ccccc12)CC1CCCO1` (centres undefined): the Potency entry in test [1], in test [2] and in test [3] was “inactive” each time.
As for `COc1cc(NS(=O)(=O)c2ccc(N)cc2)ncn1`, the Potency result in test [1], in test [2] and in test [3] was “inactive” in each case.
Regarding `CN1CCC(=C2c3ccccc3CC(=O)c3sccc32)CC1`, the Potency result in test [1], in test [2] and in test [3] was “inactive” each time.
`O=S(=O)(c1cccc2cnccc12)N1CCCNCC1`: the Potency result in test [1], in test [2] and in test [3] was “inactive” throughout.
Regarding `CCCC(=O)O[C@]1(C(=O)CC)CC[C@H]2[C@@H]3CCC4=CC(=O)CC[C@]4(C)[C@H]3[C@@H](O)C[C@@]21C`, the Potency result in test [1], in test [2] and in test [3] was “inactive” each time.
Regarding `C=CCOc1cc(Cl)ccc1C(=O)NCCN(CC)CC`, the Potency entry in test [1], in test [2] and in test [3] was “inactive” throughout.
On to `C=C1c2cccc(O)c2C(O)=C2C(=O)[C@]3(O)C(O)=C(C(N)=O)C(=O)[C@@H](N(C)C)[C@@H]3[C@@H](O)[C@H]12`, for which the Potency entry in test [1], in test [2] and in test [3] was “inactive” throughout.

Source of the values: PubChem BioAssay (NCATS).
